Common to all, as to assay: NCI-60 one-dose screen, 48 h (100 = growth as untreated, 0 = no growth, -100 = all killed)
Holding throughout (conditions): 10 µM unless noted

For experiment [1], the system named is SR leukemia.
Experiment [2] deals with RPMI-8226 leukemia.
For experiment [3], the system named is OVCAR-8 ovarian.
The test system of experiment [4] is OVCAR-5 ovarian.
For experiment [5], the system named is OVCAR-4 ovarian.
Experiment [6] has as its system SK-OV-3 ovarian.
In experiment [7] the test system is IGROV1 ovarian.
In experiment [8] the test system is OVCAR-3 ovarian.
The test system of experiment [9] is HS 578T breast.
Experiment [10] deals with NCI/ADR-RES ovarian.
The subject of experiment [11] is T-47D breast.
The test system of experiment [12] is BT-549 breast.
The test system of experiment [13] is MDA-MB-435 melanoma.
The subject of experiment [14] is SW-620 colon.
Experiment [15] has as its system MCF7 breast.
Experiment [16] has as its system HCT-116 colon.
The subject of experiment [17] is HCC-2998 colon.
Experiment [18] has as its system KM12 colon.

The structures appear in SMILES notation. Compounds without any hit were thinned out: in the full panel of roughly 83,000, 20% have a hit.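 Growth was measured after 48 h exposure to one concentration of compound in 96-well plates. Values under 10 count as active.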 A number with no mark means an inactive call. Calls of active or inactive are those of the source.

Turning to `O=S(=O)(NCCCNc1nccc(-c2c(-c3ccc(F)c(O)c3)nc3sccn23)n1)c1ccc(Cl)cc1`, the growth in experiment [1] is 61.6%; in experiment [2], 43.1%; in experiment [3] it was 52.9%; in experiment [4], 129%; in experiment [5], 99.1%; in [6], 85.3%. The growth in experiment [7] is 80.2%; in [8] it was 88.7%; in [9] it was 91.1%; in experiment [10], 103%; in [11] it was 66.1%; in [12], 101%. Moreover, the growth is 32.5% in [13]; 99.2% in [14]; 77.2% in experiment [15]; 46.3% in experiment [16]; 112% in [17]; 75.1% in experiment [18].

Consider `O=C1N=C(c2c(-c3[nH]c(=O)c4ccc(Br)cc4c3O)c(O)c3ccccc3c2O)C(=O)c2cc(Br)ccc21`, for which the growth in experiment [1] was 20.8%; in experiment [2], 6.4% (active); in experiment [3], -23.5% (active); in [4], 10.4%; in experiment [5], -59.7% (active); in experiment [6], -32.6% (active). Besides, the growth in [7] was -55.9% (active); in experiment [8], -81.5% (active); in experiment [9], -21.9% (active); in [10], -28.9% (active); in experiment [11] it was -34.2% (active); in [12] it was -25.4% (active). In addition, the growth in experiment [13] was -63.4% (active); in experiment [14] it was -70.7% (active); in experiment [15], -35.2% (active); in [16], -21.7% (active); in experiment [17], -44.3% (active); in experiment [18], -53.2% (active).

Turning to `O=S(=O)(NCCNc1cc(-c2cn(-c3ccccc3)nc2-c2ccccc2)ccn1)c1ccc(F)cc1`, the growth is 79.3% in [1]; 72.5% in experiment [2]; 83% in experiment [3]; 106% in experiment [4]; 85.6% in [5]; 92.1% in experiment [6]. The growth was 98% in experiment [7]; 94.7% in experiment [8]; 87.3% in experiment [9]; 81.3% in [10]; 50.5% in experiment [11]; 94.8% in experiment [12]. The growth was 83.9% in [13]; 95.4% in [14]; 86.3% in [15]; 79.4% in [16]; 102% in [17]; 87.3% in experiment [18].

Regarding `COc1ccc2c(c1)NC(=O)CN2c1nc(C)nc2ccccc12`, the growth in experiment [1] was 18.8%; in experiment [2] it was 45.2%; in experiment [3], 12.5%; in experiment [4], 51.5%; in [5] it was 45.5%; in [6], 31.3%. In addition, the growth was 18.8% in experiment [7]; -13.9% (active) in experiment [8]; 40% in [9]; 14% in experiment [10]; 55.5% in [11]; 1.24% (active) in experiment [12]. The growth was 1.13% (active) in [13]; 22% in experiment [14]; 14.9% in [15]; 0.468% (active) in [16]; 16.6% in experiment [17]; 8.92% (active) in experiment [18].

Turning to `O=C1CCCCN1CCCCC#Cc1ccccc1C#Cc1ccc([N+](=O)[O-])cc1`, the growth in [1] was 18.1%; in experiment [2], 2.47% (active); in [3] it was 55.4%; in [4], 60%; in experiment [5], 60.2%; in [6] it was 71.1%. The growth was -36.7% (active) in [7]; 56.3% in experiment [8]; 69.4% in experiment [9]; 43.4% in experiment [10]; 49.4% in experiment [11]; 65.9% in [12]. The growth in experiment [13] was 45.5%; in experiment [14], 27.3%; in [15], 49.6%; in experiment [16], 23.1%; in experiment [17], 67.2%; in experiment [18], 27.2%.

Take `O=S(=O)(NCCCNc1cc(-c2cn(-c3ccccc3)nc2-c2cccc(O)c2)ccn1)c1ccc(C(F)(F)F)cc1`: the growth is 8.04% (active) in experiment [1]; 15.4% in experiment [2]; 53% in experiment [3]; 57.8% in [4]; 45.1% in experiment [5]; 54.8% in experiment [6]. For the same compound, the growth in [7] was 58.9%; in experiment [8], 49.6%; in experiment [9] it was 22.6%; in experiment [10], 35%; in experiment [11], 35.1%; in [12] it was 42.2%. The growth was 34.9% in experiment [13]; 27.4% in experiment [14]; 22% in experiment [15]; 29% in [16]; -30.5% (active) in experiment [17]; 23.3% in experiment [18].

Consider `COc1cc(OC)c(C(=O)/C=C/c2cccc(C(F)(F)F)c2)c(OC)c1`, for which the growth in experiment [1] was 6.07% (active); in experiment [2], 1.61% (active); in [3] it was 14.1%; in experiment [4], 42.4%; in [5], 31.4%; in experiment [6], 42.1%. Further, the growth in experiment [7] is 11.8%; in [8], 17.5%; in experiment [9], 15.4%; in [10], 17.1%; in [11], 16.4%; in [12], -2.51% (active). For the same compound, the growth was 16.2% in experiment [13]; 0.796% (active) in [14]; 17% in experiment [15]; 2.79% (active) in experiment [16]; 29.1% in [17]; 11% in experiment [18].

`O=C(Nc1ccc(Cl)cc1)c1cc(-c2ccc(F)cc2)c2sc(=O)[nH]c2n1`: the growth in experiment [1] was 16.6%; in [2], 10.9%; in experiment [3], 13%; in [4] it was 72.2%; in experiment [5], -0.62% (active); in experiment [6], 0.427% (active). Moreover, the growth in [7] was 29.3%; in [8] it was 14%; in [9], 29.4%; in experiment [10] it was 3.43% (active); in experiment [11] it was 3.75% (active); in experiment [12], -13.1% (active). The growth was 8.39% (active) in experiment [13]; 14.5% in experiment [14]; 4.61% (active) in [15]; 3.3% (active) in experiment [16]; 22% in experiment [17]; 6.83% (active) in [18].

(Values after PubChem BioAssay (NCI).)
